# Measured values published in PubChem BioAssay (NCI).
# The panel holds about 83,000 compounds, 20% with a hit somewhere; the sample as a whole holds those more often.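 Cell lines were cultured in 96-well plates, exposed to a single compound concentration, and assessed for percent growth 48 hours later.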 The source made the active and inactive calls. Rule for the calls: active = growth percent below 10; inactive = the rest.
# System: MDA-MB-435 melanoma
# Experiment: NCI-60 one-dose screen, 48 h (100 = growth as untreated, 0 = no growth, -100 = all killed)
# Conditions: 10 µM unless noted
row,SMILES,growth
1,C1=C\COCc2cc(ccc2OCCN2CCCC2)Nc2nccc(n2)-c2cccc(c2)COC/1,-54.6% (active)
2,O=C(Nc1cn[nH]c1-c1nc2ccc(CN3CCOCC3)cc2[nH]1)NC1CC1,35.9% (inactive)
3,Cc1cc2c(-c3nc4ccccn4c3N)c(O)c(O)cc2c(O)c1-c1c(C)cc2c(-c3nc4ccccn4c3N)c(O)c(O)cc2c1O,13.4% (inactive)
4,Cc1csc(-c2nnc(Nc3ccc(Oc4ncccc4-c4ccnc(N)n4)cc3)c3ccccc23)c1,31.9% (inactive)
5,CC(C)CC(=O)Nc1n[nH]c2c1CN(C(=O)C1CCN(C)CC1)C2(C)C,12% (inactive)
6,Cc1ccccc1N1C(c2ccccc2)=NNC12C=CC(=O)C=C2Cl (stereo unspecified),112% (inactive)
7,C=CCn1c(=O)c2cnc(Nc3ccc(N4CCN(C)CC4)cc3)nc2n1-c1cccc(C(C)(C)O)n1,-61.7% (active)

# System: SW-620 colon
# Experiment: as above
# Conditions: 10 µM unless noted
row,SMILES,growth
1,Cc1cc(C)n(CC(=O)Nc2ccc(-c3nc4ccccc4s3)cc2)n1,113% (inactive)
2,CNS(=O)(=O)Nc1nccc(Cc2c(C)c3ccc(Oc4ncccn4)cc3oc2=O)c1F,29% (inactive)
3,C[C@@H](Oc1cc(-n2cnc3ccc(CN4CCN(C)CC4)cc32)sc1C(N)=O)c1ccccc1C(F)(F)F,13.6% (inactive)
4,COc1ccc(Cl)c(Nc2nc3ccccc3nc2NS(=O)(=O)c2cccc(NC(=O)C(C)(C)N)c2)c1,65.7% (inactive)
5,COc1ccc(-c2ccc3c(N4CCOC[C@@H]4C)nc(N4CCOC[C@@H]4C)nc3n2)cc1CO,8.32% (active)
6,O=C(Nc1cccc(Cl)c1)Nc1ncc(CCNc2ncnc3ccsc23)s1,62.6% (inactive)
7,C#Cc1cccc(Nc2ncnc3cc(OCCOC)c(OCCOC)cc23)c1,74.6% (inactive)
8,O=C(Nc1ccc(Nc2ncnc3sc4c(c23)CCOC4)cc1)Nc1ccc(Cl)c(C(F)(F)F)c1,121% (inactive)
9,CCCCN1C(=O)c2cccc3c(-c4ccc5c(c4)ncn5C4CCCCC4)ccc(c23)C1=O,107% (inactive)
10,COc1cc(Nc2c(C#N)cnc3cc(OCCCN4CCN(C)CC4)c(OC)cc23)c(Cl)cc1Cl,37% (inactive)
11,COc1ncc(-c2ccc3nccc(-c4ccnnc4)c3c2)cc1NS(=O)(=O)c1ccc(F)cc1F,-30.9% (active)
12,C/C(=C(/c1ccc(Cl)cc1)c1ccc(OCCN2CCCC2)cc1)c1ccccc1,51.4% (inactive)
13,COc1cc(OC)c(/C=C/S(=O)(=O)Cc2ccc(OC)c(NCC(=O)O)c2)c(OC)c1,24.5% (inactive)
14,Nc1ncnc2c1ccn2-c1cccc(NC(=O)c2ccc(N3CCOCC3)c(C(F)(F)F)c2)c1,66.5% (inactive)
15,C/C=C/C=N/NC(=S)Nc1ccccc1,121% (inactive)
16,C=CC(=O)Nc1cc(Nc2nccc(-c3cn(C)c4ccccc34)n2)c(OC)cc1N(C)CCN(C)C,-63.7% (active)
17,C[C@@H](NC(=O)c1ncnc(N)c1Cl)c1ncc(C(=O)Nc2cc(C(F)(F)F)c(Cl)cn2)s1,56.9% (inactive)
18,COc1cc2c(Oc3ccc4[nH]c(C)cc4c3F)ncnc2cc1OCCCN1CCCC1,102% (inactive)
19,NC[C@@](O)(c1ccc(Cl)cc1)c1ccc(-c2cn[nH]c2)cc1,7.7% (active)
20,Cc1cc(O)cc(-c2c(-c3ccnc(-c4cccnc4)c3)cnn2C)c1,83.4% (inactive)
21,CS(=O)(=O)N1CCN(Cc2cc3nc(-c4cccc5[nH]ncc45)nc(N4CCOCC4)c3s2)CC1,38.8% (inactive)
22,CN[C@@H]1C[C@H]2O[C@@](C)([C@@H]1OC)n1c3ccccc3c3c4c(c5c6ccccc6n2c5c31)C(=O)N[C@H]4O,-6.96% (active)
23,O=c1[nH]ccc2c(S(=O)(=O)N3CCCNCC3)cccc12,91.1% (inactive)
24,CCN(CCCOc1ccc2c(Nc3cc(CC(=O)Nc4cccc(F)c4)[nH]n3)ncnc2c1)CCOP(=O)(O)O,35.8% (inactive)
25,Cn1cc(-c2cnn3c(N)c(Br)c([C@@H]4CCCNC4)nc23)cn1,63.8% (inactive)
26,C[C@@H](Nc1cc(F)cc(F)c1)c1cc(C(=O)N(C)C)cc2c(=O)cc(N3CCOCC3)oc12,60.5% (inactive)
27,COc1ccc2c(CCCc3ccc(Cl)cc3Cl)c3[n+](cc2c1OC)CCc1cc2c(cc1-3)OCO2,4.21% (active)
28,Cn1c(=O)c(F)c(Nc2ccc(I)cc2F)c2c(=O)n(C[C@@H](O)CO)cnc21,21.6% (inactive)
29,CC(C)(C)c1cnc(CSc2cnc(NC(=O)C3CCNCC3)s2)o1,5.06% (active)
